“And” between values parts separate entries of the source, which are not always exact repeats. Equal entries are not always repeated. Out of some 260,000 compounds screened, about 1,500 (0.58%) were called active. Another 5% or so got no clear call; they are omitted. The list is a sample of the results. Measured potencies and affinities stand elsewhere. Values without a mark were called inactive.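 How the source made its calls: active means inhibition above a set limit at one or more doses, reproduced on every date tested; inconclusive means results disagree between test dates, or hit never tested in dose response; inactive means the rest.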
Each compound was assayed against Virion infectivity factor (Human immunodeficiency virus type 1 group M subtype B (isolate BH10)) + Virion infectivity factor (Human immunodeficiency virus type 1 group M subtype B (isolate BRU/LAI)) + Virion infectivity factor (Human immunodeficiency virus type 1 group M subtype B (isolate PCV12)) + Virion infectivity factor (Human immunodeficiency virus type 1 group M subtype B (isolate HXB2)) + DNA dC->dU-editing enzyme APOBEC-3G (Homo sapiens) (UniProt P69720+P69721+P69722+P69723+Q9HC16) (assay: inhibitors of Vif binding to APOBEC3G peptide, primary screen, biochemical, TR-FRET, GST-Vif 1-94, biotin-A3G peptide, dose response retest (AID 1117319;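 further: Vif residues 1-94 fused to GST binding biotinylated APOBEC3G peptide 110-148; 0% = full assay without inhibitor and 100% = GST in place of GST-Vif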)). Conditions: stronger effect = higher value.

Question: How did the inhibition turn out when `CNCc1ccccc1Sc1ccc(OC)cc1` was run?
Answer: 4.31%

Question: For `CNCc1ccccc1Sc1cccc2ccccc12`, which inhibition is on record?
Answer: -4.29%

Question: How did the inhibition turn out when `CNCc1ccccc1Sc1cccc(O)c1` was run?
Answer: -4.96%

Question: Which inhibition does the source give for `Cc1ccc(O)c(Sc2cc(C)ccc2O)c1` here?
Answer: 3.64%

Question: `O=C(COc1cc(F)ccc1[N+](=O)[O-])Nc1ccc2c(c1)OCO2` was tested. Which inhibition did it give?
Answer: -6.99%

Question: `CNCCCOc1cccc(Oc2ccccc2)c1` was tested. Which inhibition did it give?
Answer: 9.66%

Question: How did the inhibition turn out when `COc1cccc2cc(C(=O)c3ccccc3)oc12` was run?
Answer: -4.51%

Question: How did the inhibition turn out when `O=C(NCc1ccc2c(c1)OCO2)c1ccccn1` was run?
Answer: 10.1%

Question: With `O=C(Nc1ccc2c(c1)OCO2)c1cc2ncc(Br)cn2n1` as the compound, how does the inhibition read?
Answer: 6.91%

Question: With `O=C(NN1CCOCC1)c1cc(-c2ccc(Cl)c(Cl)c2)nc2ccccc12` as the compound, how does the inhibition read?
Answer: -15.2%

Question: How did the inhibition turn out when `CC1CC(OCC(O)CN2CCOCC2)CC(C)(C)C1` (stereo not given) was run?
Answer: -2.99%

Question: For `N#CCC(=O)Nc1ccc(C(=O)OC(C(=O)Nc2cc(C(F)(F)F)ccc2Cl)c2ccccc2)cc1` (stereo not given), which inhibition is on record?
Answer: 6.13%

Question: With `CCOC(=O)C(=NC1CCS(=O)(=O)C1)NNc1cc(Cl)ccc1Cl` (stereo not given) as the compound, how does the inhibition read?
Answer: 11.7%

Question: How did the inhibition turn out when `COC(=O)Cn1ncn2cccc2c1=O` was run?
Answer: 31%

Question: Which inhibition does the source give for `CCOC(=O)CCCn1ncn2c(cc3occc32)c1=O` here?
Answer: 7.22%

Question: `CC1CCCCC1NC(=O)CCNS(=O)(=O)c1ccc2c(c1)CCC(=O)N2` (stereo not given) was tested. Which inhibition did it give?
Answer: 6.16%

Question: For `CCCn1nc(C(=O)Nc2cccc(C(=O)OC)c2)c2ccccc2c1=O`, which inhibition is on record?
Answer: 0.28%

Question: How did the inhibition turn out when `COC(=O)c1ccc(C)c(NC(=O)c2nn(C)c(=O)c3ccccc23)c1` was run?
Answer: 0.46%

Question: `CCN(C(=O)C1CCCCC1)c1nnc(-c2cccnc2)s1` was tested. Which inhibition did it give?
Answer: -11.9%

Question: Which inhibition does the source give for `O=C(C1CCN(S(=O)(=O)c2cccc3cccnc23)CC1)N1CCN(c2ccccc2)CC1` here?
Answer: 3.12%

Question: With `O=C(C1CCCN1S(=O)(=O)c1cccc2cccnc12)N1CCc2ccccc2C1` (stereo not given) as the compound, how does the inhibition read?
Answer: 8.45%

Question: For `O=C1CCCN1CCCNC(=S)Nc1cccc2ccccc12`, which inhibition is on record?
Answer: 30.4%

Question: `CC(C)OC(=O)CSc1nnc(-c2ccncc2)n1N` was tested. Which inhibition did it give?
Answer: -2.43%

Question: How did the inhibition turn out when `O=c1cc(CN2CCc3ccccc32)nc2sccn12` was run?
Answer: 23.2%

Question: How did the inhibition turn out when `O=c1cc(CN2CCCc3ccccc32)nc2sccn12` was run?
Answer: 22%

Question: For `Cc1ccc(CCNc2ncnc(Cl)c2N)cc1`, which inhibition is on record?
Answer: -3.15%

Question: With `Cc1nn(C)cc1/C=N\NC(=O)c1ccc(Cn2cc(Cl)cn2)cc1` as the compound, how does the inhibition read?
Answer: -3.19%

Question: Which inhibition does the source give for `COc1cccc(C(C#N)N2N=C(C)CC2(C)C)c1O` (stereo not given) here?
Answer: -2.38%

Question: For `COc1cc(C(C#N)N2CCCCC2)ccc1O` (stereo not given), which inhibition is on record?
Answer: 7.46%

Question: `O=S(=O)(Nc1cccc(-n2cnnn2)c1)c1ccccc1F` was tested. Which inhibition did it give?
Answer: -7.41%

Question: How did the inhibition turn out when `COc1ccc(N=Cc2sc3ccccc3c2Cl)cc1` was run?
Answer: 0.88%

Question: How did the inhibition turn out when `Oc1c(C=Nc2ccccc2)sc2ccccc12` was run?
Answer: -6.91%

Question: For `CCCOc1ccc(NC(N)=O)cc1OCCC`, which inhibition is on record?
Answer: 0.61%

Question: Which inhibition does the source give for `C=C1CCN([C@H](C(=O)NCc2ccc(OC)cc2)C(C)C)S(=O)(=O)c2ccccc21` here?
Answer: 2.28%

Question: With `CCCn1nnc(NC(=O)c2ccc(-c3cc(Cl)ccc3Cl)o2)n1` as the compound, how does the inhibition read?
Answer: 3.66%

Question: How did the inhibition turn out when `O=C(NNC(=O)c1ccc(Cl)c(Cl)c1)c1cccnc1` was run?
Answer: -10.1%

Question: For `COCc1nnc(NS(=O)(=O)c2ccc(Cl)cc2)s1`, which inhibition is on record?
Answer: -13.7%

Question: With `Cc1cc[n+](CCC(=O)O)c2ccccc12` as the compound, how does the inhibition read?
Answer: 27.6%

Question: `Nc1ccc(S(=O)C(F)(F)F)cc1` (stereo not given) was tested. Which inhibition did it give?
Answer: -4.35%

Question: For `CC[n+]1ccc(C[n+]2ccccc2)c2ccccc21`, which inhibition is on record?
Answer: 31.8%

Question: Which inhibition does the source give for `Cc1ccnc2ccc(P(=O)(c3ccccc3)c3ccccc3)cc12` here?
Answer: -4.5%

Question: `CC(C)CN(C(=O)COC(=O)Cc1c[nH]c2ccccc12)C1CCS(=O)(=O)C1` (stereo not given) was tested. Which inhibition did it give?
Answer: -1.62%

Question: Which inhibition does the source give for `Cn1cnc([N+](=O)[O-])c1C(=O)Nc1cccc([N+](=O)[O-])c1` here?
Answer: -0.16%

Question: For `CCc1ccc(NC(=O)CSCc2ccc(C(=O)O)cc2)cc1`, which inhibition is on record?
Answer: 2.67%

Question: How did the inhibition turn out when `O=C(/C(=C(\[O-])c1ccccc1)[n+]1ccc2ccccc2c1)c1ccc(Cl)cc1` was run?
Answer: -6.22%

Question: How did the inhibition turn out when `Cc1ccc(C)c(S(=O)(=O)Nc2cc(SCC(=O)O)c(O)c3ccccc23)c1` was run?
Answer: 30.9%

Question: For `Cc1cc(C)c(S(=O)(=O)Nc2cc(SCC(=O)O)c(O)c3ccccc23)cc1C`, which inhibition is on record?
Answer: 29.4%

Question: With `COC(=O)c1cc2sccc2n1CC(=O)Nc1ccc(OC)c(OC)c1OC` as the compound, how does the inhibition read?
Answer: -6.58% and -2.62%

Question: How did the inhibition turn out when `Cc1ccc(-c2nnc3n2CCCCC3)cc1` was run?
Answer: 32.1%

Question: `C1CCc2nnc(-c3nnc4n3CCCCC4)n2CC1` was tested. Which inhibition did it give?
Answer: -7.36%

Question: Which inhibition does the source give for `O=C(Nc1cccc2nsnc12)c1ccc2c(c1)OCO2` here?
Answer: -0.24%

Question: How did the inhibition turn out when `COc1cccc(OCC(O)CN2CCN(c3ccc(Cl)cc3)CC2)c1` (stereo not given) was run?
Answer: 2.34%

Question: `COc1ccc(O)c(/C=N/c2sc(C)c(C)c2C#N)c1` was tested. Which inhibition did it give?
Answer: 10.1%

Question: Which inhibition does the source give for `COc1ccc(S(=O)(=O)N2CCOCC2)cc1C(=O)Nc1cc(C)on1` here?
Answer: 2.2%

Question: How did the inhibition turn out when `CCOC(=O)C1=C(C)OC(N)=C(C#N)C1c1c(C)nn(-c2ccc(C)cc2)c1Cl` (stereo not given) was run?
Answer: 1.7%

Question: With `Cc1nn(-c2ccccc2)c(Cl)c1C1C(C#N)=C(N)Oc2c1c(C)nn2-c1ccccc1` (stereo not given) as the compound, how does the inhibition read?
Answer: 2.03%

Question: How did the inhibition turn out when `CC(=O)c1cccc(OCc2cc(C(=O)N(C)Cc3nccs3)no2)c1` was run?
Answer: -3%

Question: For `CC(C)(C)c1ccc(N2C(=O)CC(C/C=C/c3ccccc3)C2=O)cc1` (stereo not given), which inhibition is on record?
Answer: -5.69%

Question: `O=C(COC(=O)c1ccc(NS(=O)(=O)c2cccs2)cc1)NCC1CCCO1` (stereo not given) was tested. Which inhibition did it give?
Answer: -1.37%

Question: For `O=C(COC(=O)c1ccc(S(=O)(=O)Nc2ccccc2)cc1)NCc1ccco1`, which inhibition is on record?
Answer: 3.75%

Question: For `CC1CC(=O)Nc2ccccc2N1C(=O)CN1C(=O)C(=O)N(C)C1=O` (stereo not given), which inhibition is on record?
Answer: 3.84%

Question: Which inhibition does the source give for `CC(=O)Nc1ccc(/C=N/Nc2nncc3ccccc23)cc1` here?
Answer: -1.2%

Question: `Cc1cccc(C)c1NC(=O)COC(=O)CN1C(=O)C2CCCCC2C1=O` (stereo not given) was tested. Which inhibition did it give?
Answer: -6.55%

Question: With `O=C1C2C3C=CC(C3)C2C(=O)N1c1ccccc1` (stereo not given) as the compound, how does the inhibition read?
Answer: 23.8%

Question: Which inhibition does the source give for `O=C1C2C3CCC(CC3)C2C(=O)N1c1ccccc1` (stereo not given) here?
Answer: 3.86%

Source: PubChem BioAssay AID1117319 (Southern Research Institute, 2015)
